This note sets out measurements from PubChem BioAssay (NCATS).

Assay [1] addresses Lysosomal acid glucosylceramidase (Homo sapiens) (UniProt P04062). Kind of assay: Glucocerebrosidase-p2 (AID 348; in the data active = potency below about 10 µM; also: potency is read from the fitted curve at half-maximal effect). Particulars: purified GBA, blue fluorogenic substrate, 40 min. In a few lines: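 Compounds titrated from 0.6 nM upwards against 0.2 nM enzyme in pH 5.9 citric acid/KH2PO4, taurocholate, tween-20; blue fluorogenic substrate 80 uM, 40 min room temperature, stopped and read Ex 365/Em 440 for AC50.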

A short description of assay [2]: AP1 Signaling Pathway (AID 357). Also: % is scaled to controls: 0 for no effect and ±100 for the full control effect. The conditions noted are these: ME-180 AP-1-bla reporter, EGF-induced, beta-lactamase ratio, 5 h; at 7.69 µM (top of the series) unless noted. Summed up: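 AP-1-bla ME-180 cells with beta-lactamase reporter under AP-1 response element, stimulated with EC50 EGF; compounds titrated, 5 hours at 37 degrees Celsius. CCF4 read at 460/530 nm ratio; positive and negative modulators judged by AC50.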

A short description of assay [3]: NFAT Signaling Pathway (AID 444).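 Also: carbachol stimulus at about its EC50 of 1 µM final; % is scaled to controls: 0 for no effect and ±100 for the full control effect.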 Particulars: Jurkat NFAT-bla M1, carbachol, beta-lactamase ratio, 5 h; at 7.69 µM (top of the series) unless noted. Summed up:
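Jurkat cells with NFAT-driven β-lactamase reporter and co-expressed M1 receptor, stimulated with carbachol (final 1 uM, ~EC50), compound titration, 5 h at 37 °C. CCF4 loaded 1 h at RT; 460/530 nm ratio gave %activity and AC50.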

Assay [4] can be described thus: Stat Signaling Pathway (AID 446).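 Also: ME-180 cervical cancer cells given 40 pM IL-6 alongside compound; SIE-controlled beta-lactamase reporter measured as 460/530 nm FRET emission ratio; % is scaled to controls: 0 for no effect and ±100 for the full control effect.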 The conditions noted are these: ME-180 SIE beta-lactamase reporter, IL-6 stimulated, 5 h; at 7.69 µM (top of the series) unless noted. Summed up: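 ME-180 SIE-bla cells; overnight plating; cpd + IL-6 40 pM, 5 h, 37 C; LiveBLAzer 2.5 h RT; 460/530 nm emission ratio. Normalized to 300 pM IL-6 and 125 nM JAK inhibitor controls.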
Assay [5] deals with Glucocorticoid receptor (Homo sapiens) (UniProt P04150). Kind of assay: GR-GFP Redistribution (AID 450;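 active = compounds whose dose series gives a full or clear partial fitted curve of increased nuclear translocation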; also: potency is read from the fitted curve at half-maximal effect). The conditions noted are these: U2OS GR-GFP nuclear translocation, laser cytometry, 2 h.
Glucocorticoid receptor (Homo sapiens), sequence (P04150 whole entry, looked up, the tested form may be a part): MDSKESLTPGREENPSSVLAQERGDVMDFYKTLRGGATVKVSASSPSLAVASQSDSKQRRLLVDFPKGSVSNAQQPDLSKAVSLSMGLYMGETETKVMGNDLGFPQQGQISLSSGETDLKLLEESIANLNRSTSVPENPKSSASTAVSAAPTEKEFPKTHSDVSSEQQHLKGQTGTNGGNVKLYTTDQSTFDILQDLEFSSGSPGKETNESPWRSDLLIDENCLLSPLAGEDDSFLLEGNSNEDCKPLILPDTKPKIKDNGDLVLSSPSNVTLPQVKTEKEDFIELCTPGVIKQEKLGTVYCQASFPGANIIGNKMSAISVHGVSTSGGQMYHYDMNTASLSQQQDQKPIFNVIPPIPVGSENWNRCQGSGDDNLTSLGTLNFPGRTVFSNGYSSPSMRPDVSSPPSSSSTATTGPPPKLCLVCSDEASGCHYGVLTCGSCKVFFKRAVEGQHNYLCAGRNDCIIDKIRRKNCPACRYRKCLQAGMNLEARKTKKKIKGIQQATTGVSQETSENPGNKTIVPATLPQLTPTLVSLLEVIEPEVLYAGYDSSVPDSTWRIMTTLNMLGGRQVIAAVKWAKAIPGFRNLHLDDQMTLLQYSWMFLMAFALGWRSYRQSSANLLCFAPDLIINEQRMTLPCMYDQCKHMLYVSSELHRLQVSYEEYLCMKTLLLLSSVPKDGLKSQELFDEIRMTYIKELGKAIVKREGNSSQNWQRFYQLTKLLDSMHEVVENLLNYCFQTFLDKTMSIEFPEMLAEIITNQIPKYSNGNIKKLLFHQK
The target is the same in assay [6]. Kind of assay: GR-EFC Redistribution (AID 451; calls by dose curve; also: potency is read from the fitted curve at half-maximal effect). Particulars: CHO-K1 GR-EFC translocation, beta-gal luminescence, 2 h. Summed up: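 CHO-K1 cells expressing nuclear EA and GR-ED fragments of b-gal; compounds titrated up to 46 uM final, 2 h at 37 C. GR nuclear translocation read as complemented b-gal luminescence after 1 h RT detection.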
Assay [7] has as its target Mitogen-activated protein kinase 10 (Mus musculus) (UniProt Q61831). In words: JNK3 AlphaScreen Assay (AID 530).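 Also: kinase came from lysate of stimulated human HepG2 cells; signal reports phosphorylation of biotinylated GST-cJun 1-79 at Ser73 with 10 µM ATP; % is scaled to controls: 0 for no effect and ±100 for the full control effect.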 The conditions noted are these: JNK3 lysate, c-Jun phosphorylation; series mostly up to 57.1 µM. In a few lines:
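qHTS format: compounds tested as titrations against IL-1beta/TNF-alpha-activated HepG2 lysate JNK3 with biotin-GST-cJun substrate and 10 uM ATP at room temperature. Loss of anti-phospho-cJun AlphaScreen signal indicates inhibition.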
A general note: In Alpha technology, singlet oxygen from a donor bead excites a nearby acceptor bead.

The target in assay [8] is 3',5'-cyclic-AMP phosphodiesterase 4B (Homo sapiens) (UniProt Q07343). In words: qHTS Assay for Inhibitors of PDE-IV (AID 607; active = well fitted activation curve with a large enough effect in the main read-out, with a control signal flat, not every such curve was filed as active; also: % of control where 0% means no effect). Particulars: HEK293 ACTOne CNG channel cells, membrane potential fluorescence; series mostly up to 22.9 µM. In a few lines: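 ACTOne HEK293 cells carry a modified cAMP-gated CNG channel and express endogenous PDE4; plated 1000 cells/well, compounds up to 22.9 uM final. Membrane-potential dye fluorescence (ex 535/em 590) was read; parental cells received 10 uM forskolin + 100 uM RO 20-1724.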
3',5'-cyclic-AMP phosphodiesterase 4B (Homo sapiens), sequence (Q07343 whole entry, looked up): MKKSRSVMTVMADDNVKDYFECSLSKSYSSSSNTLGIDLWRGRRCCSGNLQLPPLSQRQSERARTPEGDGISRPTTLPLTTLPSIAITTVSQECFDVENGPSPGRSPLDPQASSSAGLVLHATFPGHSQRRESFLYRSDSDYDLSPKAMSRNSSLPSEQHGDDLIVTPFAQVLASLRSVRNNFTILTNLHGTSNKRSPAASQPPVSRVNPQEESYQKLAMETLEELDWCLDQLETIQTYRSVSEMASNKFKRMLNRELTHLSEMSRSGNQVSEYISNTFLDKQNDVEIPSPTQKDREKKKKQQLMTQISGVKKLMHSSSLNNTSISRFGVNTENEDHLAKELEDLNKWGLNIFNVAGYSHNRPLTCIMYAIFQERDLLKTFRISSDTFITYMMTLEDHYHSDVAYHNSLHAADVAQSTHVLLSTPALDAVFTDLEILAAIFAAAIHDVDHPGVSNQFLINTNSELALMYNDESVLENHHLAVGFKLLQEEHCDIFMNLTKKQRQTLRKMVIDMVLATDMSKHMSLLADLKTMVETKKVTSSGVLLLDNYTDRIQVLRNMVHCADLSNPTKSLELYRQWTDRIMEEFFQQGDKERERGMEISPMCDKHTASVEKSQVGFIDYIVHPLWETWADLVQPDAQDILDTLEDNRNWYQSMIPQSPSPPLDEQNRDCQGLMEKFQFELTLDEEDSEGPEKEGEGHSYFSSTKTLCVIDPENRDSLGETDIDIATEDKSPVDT
(In qHTS, concentration-response curves come from the screen itself.)

Assay [9] concerns the target Cytochrome P450 2D6 (Homo sapiens) (UniProt P10635). Kind of assay: qHTS Assay for Inhibitors and Substrates of Cytochrome P450 2D6 (AID 891; active = well fitted curve in the direction sought with a large enough effect; an effect the other way counts as inactive or inconclusive;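 also: luciferin methyl ether substrate demethylated by CYP2D6 with NADPH regeneration; % is scaled to controls: 0 for no effect and ±100 for the full control effect; nearly all actives have a fitted effect of over 60% in size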). The conditions noted are these: recombinant CYP2D6, luciferin-ME EGE luminescence; series mostly up to 11.4 µM. In a few lines: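 Human CYP2D6 (5 nM) with 30 uM Luciferin-ME EGE (at Km) in 100 mM KPO4, compound preincubated 10 min, then NADPH regeneration system for 60 min at room temperature. Luciferin read by luminescence; normalized to 1.43 uM quinidine.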

For assay [10], the target named is Cytochrome P450 3A4 (Homo sapiens) (UniProt P08684). In words: qHTS Assay for Inhibitors and Substrates of Cytochrome P450 3A4 (AID 884; active = well fitted curve in the direction sought with a large enough effect; an effect the other way counts as inactive or inconclusive; also: potency is read from the fitted curve at half-maximal effect; nearly all actives have a fitted effect of over 50% in size). The conditions noted are these: recombinant CYP3A4, Luciferin-PPXE luminescence; series mostly up to 57.1 µM. Summed up:
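20 nM human CYP3A4 with 25 uM Luciferin-PPXE (at KM) in 200 mM KPO4, preincubated 10 min with compound; NADPH regeneration started a 60 min RT reaction. Luciferin detected by luminescence, normalized to 57 uM ketoconazole as full inhibition.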

The target is the same in assay [11]. Kind of assay: qHTS Assay for Activators of Cytochrome P450 3A4 (AID 885; active = well fitted curve in the direction sought with a large enough effect; an effect the other way counts as inactive or inconclusive; also: nearly all actives have a fitted effect of over 65% in size). Particulars: recombinant CYP3A4, Luciferin-PPXE luminescence, 60 min; series mostly up to 57.1 µM. Summed up: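 20nM CYP3A4 + 25uM Luciferin-PPXE (=KM), 200mM KPO4; cpd 10 min RT; NADPH regen, 60 min RT; stop w/ detection buffer, 20 min; luminescence. Normalized to 57 uM ketoconazole.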

The target in assay [12] is Cytochrome P450 2C19 (Homo sapiens) (UniProt P33261). Kind of assay: qHTS Assay for Inhibitors and Substrates of Cytochrome P450 2C19 (AID 899; active = well fitted curve in the direction sought with a large enough effect; an effect the other way counts as inactive or inconclusive; also: potency is read from the fitted curve at half-maximal effect; nearly all actives have a fitted effect of over 60% in size). The conditions noted are these: recombinant CYP2C19, luciferin-H EGE luminescence; series mostly up to 11.4 µM. Summed up: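 Luminescent read-out of luciferin formed from Luciferin-H EGE (10uM, equal to KM). Enzyme 5nM in 50mM KPO4; compound added, 10 min at 37C, then NADPH regenerating system for 60 min at 37C. Full inhibition defined by 57uM ketoconazole.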
Cytochrome P450 2C19 (Homo sapiens), sequence (P33261 whole entry, looked up): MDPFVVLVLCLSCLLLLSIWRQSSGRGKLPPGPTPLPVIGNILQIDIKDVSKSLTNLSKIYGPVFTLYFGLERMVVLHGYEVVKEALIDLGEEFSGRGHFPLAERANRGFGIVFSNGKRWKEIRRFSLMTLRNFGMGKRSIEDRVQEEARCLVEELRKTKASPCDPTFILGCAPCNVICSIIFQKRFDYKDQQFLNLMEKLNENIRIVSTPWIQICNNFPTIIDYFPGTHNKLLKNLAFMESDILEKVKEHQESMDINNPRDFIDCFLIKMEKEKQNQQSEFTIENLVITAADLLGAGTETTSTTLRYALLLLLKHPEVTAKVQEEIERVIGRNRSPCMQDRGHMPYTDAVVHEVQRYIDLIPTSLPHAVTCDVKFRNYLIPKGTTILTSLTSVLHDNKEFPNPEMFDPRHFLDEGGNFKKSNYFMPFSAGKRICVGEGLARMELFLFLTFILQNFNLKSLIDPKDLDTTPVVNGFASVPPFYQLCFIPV

Assay [13] deals with Cytochrome P450 2C9 (Homo sapiens) (UniProt P11712). In words: qHTS Assay for Inhibitors and Substrates of Cytochrome P450 2C9 (AID 883; active = well fitted curve in the direction sought with a large enough effect; an effect the other way counts as inactive or inconclusive; also: potency is read from the fitted curve at half-maximal effect; nearly all actives have a fitted effect of over 60% in size). The conditions noted are these: recombinant CYP2C9, luciferin-H luminescence, 60 min; series mostly up to 57.1 µM. In a few lines: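 10nM CYP2C9 + 100uM Luciferin-H (=KM), 25mM KPO4; cpd 10 min 37C; NADPH regen, 60 min 37C; stop/detect with P450 Glo-Buffer 20 min; luminescence. Norm. to 57uM sulphaphenazole as full inhibition.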
Cytochrome P450 2C9 (Homo sapiens), sequence (P11712 whole entry, looked up): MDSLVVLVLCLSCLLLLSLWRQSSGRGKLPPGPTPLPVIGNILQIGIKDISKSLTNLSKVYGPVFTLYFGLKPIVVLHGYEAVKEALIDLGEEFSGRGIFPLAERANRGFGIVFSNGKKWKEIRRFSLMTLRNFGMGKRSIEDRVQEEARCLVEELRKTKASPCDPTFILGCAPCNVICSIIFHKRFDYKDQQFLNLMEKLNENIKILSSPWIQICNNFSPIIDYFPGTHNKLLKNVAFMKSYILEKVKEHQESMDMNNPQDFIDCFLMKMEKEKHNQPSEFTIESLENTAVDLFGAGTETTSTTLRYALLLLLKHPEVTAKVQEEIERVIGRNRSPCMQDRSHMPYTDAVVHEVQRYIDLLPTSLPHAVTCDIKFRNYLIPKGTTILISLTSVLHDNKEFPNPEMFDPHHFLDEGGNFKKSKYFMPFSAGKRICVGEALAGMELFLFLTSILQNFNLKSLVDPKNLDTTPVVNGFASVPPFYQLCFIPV

Unmarked numbers belong to inactive results. Records with an inconclusive call do not appear. Activity calls are given as the source filed them. Unless noted, calls follow the shape of the dose curve; as a rule, active = well fitted curve in either direction with a large enough effect (not every such curve was filed as active); inconclusive = small, poorly fitted or top-dose-only effect, or another doubt; inactive = flat fitted curve, though single readings scatter.

Cytochrome P450 2D6 (Homo sapiens), sequence (P10635 whole entry, looked up): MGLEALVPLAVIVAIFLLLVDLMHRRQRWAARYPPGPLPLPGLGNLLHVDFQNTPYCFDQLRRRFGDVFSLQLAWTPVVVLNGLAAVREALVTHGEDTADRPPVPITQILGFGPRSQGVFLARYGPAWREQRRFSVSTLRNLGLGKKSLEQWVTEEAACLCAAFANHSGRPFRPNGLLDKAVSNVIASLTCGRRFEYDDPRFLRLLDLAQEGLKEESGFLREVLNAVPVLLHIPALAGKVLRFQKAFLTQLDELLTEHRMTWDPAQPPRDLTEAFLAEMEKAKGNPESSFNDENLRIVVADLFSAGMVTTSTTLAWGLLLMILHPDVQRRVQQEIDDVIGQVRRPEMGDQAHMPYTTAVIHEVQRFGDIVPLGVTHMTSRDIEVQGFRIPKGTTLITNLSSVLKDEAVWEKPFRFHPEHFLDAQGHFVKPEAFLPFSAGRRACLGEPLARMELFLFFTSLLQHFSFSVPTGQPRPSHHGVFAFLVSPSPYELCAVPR
Lysosomal acid glucosylceramidase (Homo sapiens), sequence (P04062 whole entry, looked up): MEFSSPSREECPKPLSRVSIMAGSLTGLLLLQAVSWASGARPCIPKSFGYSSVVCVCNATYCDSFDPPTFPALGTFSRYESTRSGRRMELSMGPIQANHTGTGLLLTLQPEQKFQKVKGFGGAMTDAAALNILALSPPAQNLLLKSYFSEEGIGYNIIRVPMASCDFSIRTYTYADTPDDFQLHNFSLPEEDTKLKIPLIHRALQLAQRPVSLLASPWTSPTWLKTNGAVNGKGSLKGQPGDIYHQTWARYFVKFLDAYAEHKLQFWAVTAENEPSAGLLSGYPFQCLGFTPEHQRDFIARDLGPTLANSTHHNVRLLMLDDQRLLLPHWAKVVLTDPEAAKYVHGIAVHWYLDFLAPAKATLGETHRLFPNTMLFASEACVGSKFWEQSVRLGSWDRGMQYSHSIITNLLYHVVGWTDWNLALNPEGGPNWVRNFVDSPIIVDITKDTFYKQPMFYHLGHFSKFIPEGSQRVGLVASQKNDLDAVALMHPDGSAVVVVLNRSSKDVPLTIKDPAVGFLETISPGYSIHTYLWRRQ
Cytochrome P450 3A4 (Homo sapiens), sequence (P08684 whole entry, looked up): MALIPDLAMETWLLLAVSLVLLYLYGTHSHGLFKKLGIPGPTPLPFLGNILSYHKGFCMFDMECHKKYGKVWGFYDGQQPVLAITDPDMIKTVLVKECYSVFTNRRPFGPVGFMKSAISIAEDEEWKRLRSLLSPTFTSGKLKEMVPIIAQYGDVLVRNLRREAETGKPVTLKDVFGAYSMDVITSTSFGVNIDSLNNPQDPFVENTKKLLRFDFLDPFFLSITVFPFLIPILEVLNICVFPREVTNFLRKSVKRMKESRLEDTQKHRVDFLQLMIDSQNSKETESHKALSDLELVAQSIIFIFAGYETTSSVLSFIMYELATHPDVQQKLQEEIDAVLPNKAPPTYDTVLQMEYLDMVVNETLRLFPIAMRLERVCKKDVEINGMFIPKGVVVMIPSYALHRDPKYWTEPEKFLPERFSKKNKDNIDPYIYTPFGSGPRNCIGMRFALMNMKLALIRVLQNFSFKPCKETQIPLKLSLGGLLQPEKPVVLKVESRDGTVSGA

As to `O=C(O)C[C@H]1OCC=C2CN3CC[C@]45c6ccccc6N[C@@H]4[C@H]1[C@H]2C[C@H]35`, the Potency was greater than 11.4 µM in assay [1], greater than 46 µM in [5] and greater than 9.22 µM in assay [6]. Also, the activity change, negative = inhibition in [2] is 0.952%; in [3] it was -1.05%; in assay [7], 8.39% [at 11.4 µM]. The activity, negative = inhibition in assay [4] is -4.29%. Besides, the compound was classed as inactive in [8].
As to `CCN=C=NCCCN(C)C`, the values for the Potency in assay [1], in assay [5] and in [6] were greater than 11.4 µM, greater than 46 µM and greater than 9.22 µM, respectively. Moreover, the values for the activity change, negative = inhibition in [2] and in assay [3] were 5.33% and 4.76%, respectively. For the same compound, the activity, negative = inhibition in assay [4] is 2.84%. Moreover, the result in assay [8] was inactive. Besides, in assay [9], the Potency result is “inactive”.
As for `S=P(C1CCCCC1)(C1CCCCC1)[C@H](c1cccnc1)N1CCCC1`, the Potency in [1] is greater than 11.4 µM; in assay [5], greater than 46 µM; in assay [6] it was greater than 9.22 µM; in [10], 3.16 µM (active); in assay [12], 1.26 µM (active). Also, the activity change, negative = inhibition in assay [2] is 10.9%; in assay [3], 5.74%; in assay [7], 0.158% [at 11.4 µM]. The activity, negative = inhibition in assay [4] is -1.57%. The call in assay [8] was inactive. Moreover, the activity change, positive = activation in assay [11] was -61.4% [at 11.4 µM].
As for `O=[As](O)(O)c1ccc(NCc2ccccc2)cc1`, the Potency in assay [1] was greater than 11.4 µM; in [5], greater than 46 µM; in [6] it was greater than 9.22 µM. For the same compound, the activity change, negative = inhibition in assay [2] is -4.31%; in assay [3] it was 11%; in assay [7] it was 1.56% [at 11.4 µM]. In addition, in [4], the activity, negative = inhibition is 11.2%. Moreover, in assay [8], the compound was classed as inactive. In addition, the Potency entry in [9] is “inactive”.
With `CCNCCC1(CC)C(=O)NC(=O)NC1=O`, the results for the Potency in [1] and in [5] were greater than 11.4 µM and greater than 46 µM, respectively. Further, the values for the activity change, negative = inhibition in assay [2], in assay [3] and in assay [7] were 0.916%, 11.4% and 3.87% [at 11.4 µM], respectively. In addition, the activity, negative = inhibition in assay [4] was 2.13%. The compound was classed as inactive in assay [8].
`CC1=NN(c2ccccc2)C(=O)[C@@H]1N=Nc1ccc([As](=O)(O)O)c(O)c1`: the Potency in [1] was greater than 11.4 µM; in assay [5], greater than 46 µM; in assay [6], greater than 9.22 µM; in [13], 3.16 µM (active). The activity change, negative = inhibition in assay [2] is 6.32%; in assay [3], 12.3%; in assay [7], -2.32% [at 11.4 µM]. The activity, negative = inhibition in [4] was -13.3%. Further, in assay [8], the result was inactive. The Potency result in assay [9] is “inactive”.
Regarding `[N-]=[N+]=NCC(=O)c1c[nH]c(=O)[nH]c1=O`, the Potency in [1] was greater than 11.4 µM; in assay [5] it was greater than 46 µM; in assay [6], greater than 9.22 µM. Besides, the activity change, negative = inhibition in assay [2] is 12.2%; in assay [3], 5.05%; in assay [7] it was 0.476% [at 11.4 µM]. Moreover, in assay [4], the activity, negative = inhibition was 1.86%. Besides, the outcome in [8] was inactive.
On to `C[C@]12CN(CC[N+](C)(C)C)C[C@]1(C)[C@@H]1CC[C@@H]2O1`, for which the Potency in assay [1] was 6.39 µM (active); in assay [5], greater than 46 µM; in assay [6] it was greater than 9.22 µM. Also, the activity change, negative = inhibition is 12.6% in assay [2], 10.2% in assay [3] and -2.5% [at 11.4 µM] in [7]. In addition, the activity, negative = inhibition in [4] is -6.86%. Also, the outcome in assay [8] was inactive.
